Source: PubChem BioAssay AID720504 (National Center for Advancing Translational Sciences (NCATS), 2013)
Several values for one entry are separate records, joined by “and”; a condition that tells them apart may be missing. Identical values can stand only once. Hit rate of the full screen: of about 360,000 compounds, about 10,000 (2.8%) were called active. Not shown: some 4% with an inconclusive outcome. Only a selection was taken, and actives are over-represented in it overall. A number with no mark means an inactive call. Calls follow the shape of the dose curve; as a rule, active = well fitted inhibition curve with a large enough effect; inconclusive = small, poorly fitted or top-dose-only effect; inactive = flat fitted curve, though single readings scatter.

molecular target: Serine/threonine-protein kinase PLK1 (Homo sapiens) (UniProt P53350); experiment: qHTS for Inhibitors of PLK1-PDB (polo-like kinase 1 - polo-box domain): Primary Screen; conditions: Plk1 PBD binding of FITC phosphopeptide, fluorescence polarization; also: nearly all actives have a fitted effect of over 65% in size; as to max response, negative = inhibition: series mostly up to about 57 µM
% is scaled to controls: 0 for no effect and ±100 for the full control effect; potency is read from the fitted curve at half-maximal effect.

Chain of Serine/threonine-protein kinase PLK1 (Homo sapiens) (P53350 whole entry, looked up, the tested form may be a part): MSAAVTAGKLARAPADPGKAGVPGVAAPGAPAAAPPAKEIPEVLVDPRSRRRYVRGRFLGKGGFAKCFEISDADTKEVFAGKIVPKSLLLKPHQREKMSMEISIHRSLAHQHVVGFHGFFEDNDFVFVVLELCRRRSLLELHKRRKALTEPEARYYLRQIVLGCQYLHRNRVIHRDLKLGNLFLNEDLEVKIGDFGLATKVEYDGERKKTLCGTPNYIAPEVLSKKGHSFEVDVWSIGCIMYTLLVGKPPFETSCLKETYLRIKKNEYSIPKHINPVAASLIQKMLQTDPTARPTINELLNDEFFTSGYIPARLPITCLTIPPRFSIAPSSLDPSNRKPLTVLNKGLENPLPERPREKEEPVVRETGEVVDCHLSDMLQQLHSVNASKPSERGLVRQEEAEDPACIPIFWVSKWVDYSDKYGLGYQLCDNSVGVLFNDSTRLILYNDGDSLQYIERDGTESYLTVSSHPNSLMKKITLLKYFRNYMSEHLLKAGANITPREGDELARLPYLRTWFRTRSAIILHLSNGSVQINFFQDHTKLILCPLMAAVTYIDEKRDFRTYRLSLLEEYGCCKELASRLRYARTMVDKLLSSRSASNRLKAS

Row | SMILES | max response, negative = inhibition [%] | Potency
1 | Cc1ccc(S(=O)(=O)/N=C(/Nc2ccccn2)c2ccc(Cl)cc2)cc1 | -1.19 | 
2 | NC(c1ccccc1)c1csc(NC(=O)Nc2cccc(C(F)(F)F)c2)n1 (stereo not given) | -4.96 | 
3 | CC1Cc2ccccc2N1C(=O)CSc1nnc(-c2ccc(S(=O)(=O)N3CCCC3)cc2)n1C (stereo not given) | -7.29 | 
4 | CN(C)[C@@H]1C(=O)C(C(N)=O)=C(O)[C@@]2(O)C(=O)C3=C(O)c4c(O)ccc(Cl)c4[C@@H](O)[C@H]3C[C@@H]12 | -16.8 | 
5 | Cc1cc(C)c(S(=O)(=O)N2CCOCC2)cc1C |  | 10.6 µM (active)
6 | O=C(O)c1ccccc1Cc1ccc(F)c2ccccc12 | -10.5 | 
7 | COc1cccc(CN(C)C(=O)CC[C@H]2O[C@@H](n3cnc4c(NC(=O)c5ccccc5)ncnc43)[C@H](O)[C@@H]2O)c1 | -1.63 | 
8 | Cc1ccc(CN2CCN(Cc3ccc4ncccc4c3)CC2CCO)cc1 (stereo not given) | -1.02 | 
9 | COc1ccc(-c2cc3nc(NCCOc4ccccc4)ccn3n2)cc1 | -1.91 | 
10 | COC(=O)C[C@@H]1C=C[C@@H](NC(=O)c2cccnc2)[C@@H](CO)O1 | -16.8 | 
11 | Cc1ccc(-c2ccc(CN3C(C(C)C)C(=O)N(Cc4cn(CCC5OCCCO5)nn4)CCS3(=O)=O)cc2)cc1 (stereo not given) | -2.35 | 
12 | CCOC(=O)c1cc(-c2sc(NC(=O)c3ccccc3)nc2C)n(-c2ccc(Br)cc2)n1 | -6.87 | 
13 | COc1cc(N2C(=O)CSC2=S)cc(OC)c1OC | -18.2 | 
14 | CC(C)Nc1nc(NCCOc2ccccc2Cl)c2sccc2n1 | 4.77 | 
15 | Cc1nc(COc2cccc(Cl)c2)sc1C(=O)/C=C/N(C)C | 6.79 | 
16 | CCN(CC)C(=O)C1CCCN(Cc2cccc(Cl)c2)C1 (stereo not given) | -16.8 | 
17 | Cc1nc(C(=O)N2CCCC(C(=O)c3ccc(Cl)cc3)C2)cs1 (stereo not given) |  | 26.7 µM (active)
18 | CNC(=O)C[C@H]1C(=O)N(c2ccc(OC)cc2)C[C@@H]1Cc1ccccc1 | -11.8 | 
19 | Cc1ccc(NC(=O)C2CCCN2C(=O)OCc2ccccc2)cc1C (stereo not given) | 2.68 | 
20 | COc1ccc(C2/C(=C(/O)c3ccccc3)C(=O)C(=O)N2C)c(OC)c1 (stereo not given) | 0.389 | 
21 | Cc1nn(C(C)C(=O)NCCC2=CCCCC2)c(=O)c2nn(-c3ccccc3)c(C)c12 (stereo not given) | -7.54 | 
22 | COc1ccc(C(=O)N2CCCCC2C(=O)Nc2ccc(-n3nc(C)cc3C)cc2)o1 (stereo not given) |  | 23.8 µM (active)
23 | CCn1c(CNC(=O)c2ccccc2)nnc1SCC(=O)N1CCN(c2ccccc2)CC1 | -1.21 | 
24 | CC(C)N=C1CCCC1C(=S)SSC(=S)C1CCCC1=NC(C)C (stereo not given) |  | 9.47 µM (active)
25 | CSc1ncc(C(=O)NCCCc2ccccc2)c(C)n1 | -4.81 | 
26 | O=C(NC(c1ccc(-c2ccccc2)cc1)c1cnccn1)C1CCN(CCOc2ccc(Cl)cc2Cl)CC1 (stereo not given) | -2.44 | 
27 | CC1(C(=O)NS(=O)(=O)c2ccccc2)CCN1C(=O)C/C=C/c1ccccc1 (stereo not given) | -21.1 | 
28 | Cc1cc(C)n2c(NCc3ccccc3)c(CC(C)C)nc2n1 | 4.6 | 

Row | SMILES | max response, negative = inhibition [%] | Potency
29 | O=C(N/N=C/c1cccc(Br)c1)c1ccc(N2CCCC2=O)cc1 |  | 26.7 µM (active)
30 | COc1c(C)cc(C(O)c2ncc(-c3cccc(C(F)(F)F)c3)[nH]2)cc1C (stereo not given) | -6.75 | 
31 | CC1=NN(C(N)=S)C(=O)C1N=Nc1cc(Cl)ccc1Cl (stereo not given) |  | 26.7 µM (active)
32 | O=C(Oc1ccccc1C(=S)N1CCCCC1)c1cc([N+](=O)[O-])cc([N+](=O)[O-])c1 |  | 2.12 µM (active) and 2.67 µM (active)
33 | Nc1ncnc2c1ncn2[C@@H]1O[C@H](C(=O)NCC(F)(F)F)[C@@H](O)[C@H]1O | -5.72 | 
34 | O=C1C=C(c2ccc(Cl)cc2)C(=O)N1Nc1ccccc1 |  | 6.7 µM (active)
35 | Cc1ccc(S(=O)(=O)NN=C2CC(C)(C)CC(=O)C2(C)C)cc1 | -5.23 | 
36 | O=C1NC(O)CCN1C1CC(O)C(CO)O1 (stereo not given) | -1.57 | 
37 | CCOC(=O)c1cnn2c(SC)ncnc12 | -4.05 | 
38 | CCn1c(SCC(=O)c2ccc(Cl)s2)nnc1-c1cccs1 | -17.2 | 
39 | Cc1noc(C)c1C(=O)N1CCC1(C)C(=O)NS(=O)(=O)c1ccc(C#N)cc1 (stereo not given) | -3.77 | 
40 | CC1(C(=O)NS(=O)(=O)c2ccc(Cl)cc2)CCN1C(=O)CC1CCCC1 (stereo not given) | -6.5 | 
41 | COc1ccc(CN2CCC(C)(Oc3cccc(F)c3)C2)c2ccccc12 (stereo not given) | -19.3 | 
42 | CC(=O)c1cccc(NC(=O)c2cc(C)nn2-c2ccccc2)c1 | 5.02 | 
43 | CNc1ccc(SC#N)cc1 |  | 23.8 µM (active)
44 | Cc1cccc(N2C(=O)SC(SC(=Nc3ccccc3)Nc3ccccc3)C2=O)c1 (stereo not given) |  | 15 µM (active)
45 | O=c1[nH]c2ccccc2n2c(-c3ccccc3)nnc12 |  | 0.947 µM (active)
46 | COc1ccc(N2CCN(C(=O)Cn3cnc4sc(C)c(S(=O)(=O)N5CCOCC5)c4c3=O)CC2)cc1 | -11.3 | 
47 | COc1c(C(=O)N2CCCC2)ccc2ccccc12 | -0.934 | 
48 | COc1cccc(NC(=O)C2(C)CCN2C(=O)CCC2CCCC2)c1 (stereo not given) | 1.49 | 
49 | COc1cccc(-c2cc(NC(C)=O)c3ncc(-c4cccc(C(C)=O)c4)n3c2)c1 | -19.9 | 
50 | OC[C@@H]1CN(Cc2cccs2)C[C@H](n2cnc3c(Nc4ccccc4)ncnc32)O1 | -1.6 | 
51 | CC(C)OC(=O)c1cc(NC(=O)C2C3CCC(O3)C2C(=O)O)cc(C(=O)OC(C)C)c1 (stereo not given) | -3.95 | 
52 | CCc1c(C)sc(NC(=O)c2ccc(Br)o2)c1C(=O)OC | -7.98 | 
53 | Clc1ccc2c(c1)C1=C(C(c3ccncc3)O2)C(c2ccc(Br)cc2)n2ncnc2N1 (stereo not given) | -0.898 | 
54 | O=C(NCc1ccccc1)C1CNCC(C(=O)NCc2ccccc2)C1 (stereo not given) | 1.25 | 
55 | CNc1cncc(-c2ccc(NS(C)(=O)=O)cc2)n1 | 6.53 | 
